Experiment [1] addresses Tyrosine-protein kinase receptor UFO (Homo sapiens) (UniProt P30530). The following applies: at 1 µM.
Experiment [2] addresses Tyrosine-protein kinase Blk (Homo sapiens) (UniProt P51451). Particulars: at 0.1 µM.
The target is the same in experiment [3]. The following applies: at 1 µM.
The target in experiment [4] is T1, Cytoplasmic tyrosine-protein kinase BMX (Homo sapiens) (UniProt P51813).
T1 sequence (whole entry): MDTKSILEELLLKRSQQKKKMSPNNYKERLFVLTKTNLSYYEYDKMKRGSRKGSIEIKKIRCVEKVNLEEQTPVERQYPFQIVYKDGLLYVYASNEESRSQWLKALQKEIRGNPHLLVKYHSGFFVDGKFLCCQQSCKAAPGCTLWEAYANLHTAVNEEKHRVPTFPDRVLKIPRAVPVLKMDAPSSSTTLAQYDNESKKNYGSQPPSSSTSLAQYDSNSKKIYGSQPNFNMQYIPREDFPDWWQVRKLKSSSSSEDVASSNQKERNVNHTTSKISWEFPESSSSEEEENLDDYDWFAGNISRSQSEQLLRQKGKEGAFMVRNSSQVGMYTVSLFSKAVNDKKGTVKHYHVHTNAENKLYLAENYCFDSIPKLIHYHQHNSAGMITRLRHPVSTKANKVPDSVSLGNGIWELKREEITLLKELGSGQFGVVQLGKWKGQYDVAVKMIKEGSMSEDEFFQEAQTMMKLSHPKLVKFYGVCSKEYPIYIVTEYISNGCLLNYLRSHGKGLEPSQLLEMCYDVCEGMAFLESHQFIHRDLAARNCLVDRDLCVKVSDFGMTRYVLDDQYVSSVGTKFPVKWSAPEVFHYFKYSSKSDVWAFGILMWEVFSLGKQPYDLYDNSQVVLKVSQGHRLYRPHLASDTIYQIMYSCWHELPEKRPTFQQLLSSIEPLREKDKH
The following applies: at 0.1 µM.

The target of experiment [5] is T1, Cytoplasmic tyrosine-protein kinase BMX (Homo sapiens). The following applies: at 1 µM.
Experiment [6] has as its target Protein-tyrosine kinase 6 (Homo sapiens) (UniProt Q13882). Particulars: at 0.1 µM.
Experiment [7] shares this target. The following applies: at 1 µM.
Experiment [8] addresses Tyrosine-protein kinase BTK (Homo sapiens) (UniProt Q06187). The following applies: at 0.1 µM.
Experiment [9] has the same target. Particulars: at 1 µM.
The target of experiment [10] is Tyrosine-protein kinase CSK (Homo sapiens) (UniProt P41240). Particulars: at 0.1 µM.
Experiment [11] shares this target. Particulars: at 1 µM.
The target of experiment [12] is T2, Discoidin domain-containing receptor 2 (Homo sapiens) (UniProt Q16832).
T2 sequence (whole entry): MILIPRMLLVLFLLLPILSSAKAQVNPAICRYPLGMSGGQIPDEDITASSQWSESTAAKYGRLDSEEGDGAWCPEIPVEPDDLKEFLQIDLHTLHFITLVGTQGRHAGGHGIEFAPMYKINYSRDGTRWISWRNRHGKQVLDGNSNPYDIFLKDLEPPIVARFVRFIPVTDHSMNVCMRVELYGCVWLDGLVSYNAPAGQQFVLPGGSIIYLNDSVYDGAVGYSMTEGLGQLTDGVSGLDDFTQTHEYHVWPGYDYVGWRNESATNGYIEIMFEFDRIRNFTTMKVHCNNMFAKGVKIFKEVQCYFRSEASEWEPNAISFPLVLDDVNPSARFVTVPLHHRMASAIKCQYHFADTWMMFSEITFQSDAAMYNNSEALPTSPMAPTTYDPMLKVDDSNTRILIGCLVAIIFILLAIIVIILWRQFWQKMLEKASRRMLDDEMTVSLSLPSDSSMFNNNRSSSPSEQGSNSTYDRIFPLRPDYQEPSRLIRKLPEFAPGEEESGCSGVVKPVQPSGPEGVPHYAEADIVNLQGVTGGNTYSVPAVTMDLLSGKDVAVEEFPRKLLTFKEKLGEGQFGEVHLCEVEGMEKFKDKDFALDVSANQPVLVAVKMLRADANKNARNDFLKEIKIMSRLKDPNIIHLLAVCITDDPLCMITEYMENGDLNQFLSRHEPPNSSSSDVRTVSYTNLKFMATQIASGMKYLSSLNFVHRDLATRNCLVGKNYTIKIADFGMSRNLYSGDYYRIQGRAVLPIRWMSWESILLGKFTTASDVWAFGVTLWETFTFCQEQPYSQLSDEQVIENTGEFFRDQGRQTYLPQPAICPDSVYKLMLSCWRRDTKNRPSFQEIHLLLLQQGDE
Particulars: at 0.1 µM.

The target in experiment [13] is T2, Discoidin domain-containing receptor 2 (Homo sapiens). Particulars: at 1 µM.
In experiment [14] the target is Epidermal growth factor receptor (Homo sapiens) (UniProt P00533). Particulars: at 0.1 µM.
Experiment [15] has the same target. Particulars: at 1 µM.
Experiment [16] deals with Epidermal growth factor receptor (Homo sapiens), P00533 [L858R]. Particulars: at 0.1 µM.
The test system is the same in experiment [17]. The following applies: at 1 µM.
In experiment [18] the test system is Epidermal growth factor receptor (Homo sapiens), P00533 [L861Q]. The following applies: at 0.1 µM.
Experiment [19] has the same test system. The following applies: at 1 µM.
For experiment [20], the system named is Epidermal growth factor receptor (Homo sapiens), P00533 [T790M]. Particulars: at 0.1 µM.

Sequence of Epidermal growth factor receptor (Homo sapiens), P00533 [L861Q] (P00533 whole entry L861Q): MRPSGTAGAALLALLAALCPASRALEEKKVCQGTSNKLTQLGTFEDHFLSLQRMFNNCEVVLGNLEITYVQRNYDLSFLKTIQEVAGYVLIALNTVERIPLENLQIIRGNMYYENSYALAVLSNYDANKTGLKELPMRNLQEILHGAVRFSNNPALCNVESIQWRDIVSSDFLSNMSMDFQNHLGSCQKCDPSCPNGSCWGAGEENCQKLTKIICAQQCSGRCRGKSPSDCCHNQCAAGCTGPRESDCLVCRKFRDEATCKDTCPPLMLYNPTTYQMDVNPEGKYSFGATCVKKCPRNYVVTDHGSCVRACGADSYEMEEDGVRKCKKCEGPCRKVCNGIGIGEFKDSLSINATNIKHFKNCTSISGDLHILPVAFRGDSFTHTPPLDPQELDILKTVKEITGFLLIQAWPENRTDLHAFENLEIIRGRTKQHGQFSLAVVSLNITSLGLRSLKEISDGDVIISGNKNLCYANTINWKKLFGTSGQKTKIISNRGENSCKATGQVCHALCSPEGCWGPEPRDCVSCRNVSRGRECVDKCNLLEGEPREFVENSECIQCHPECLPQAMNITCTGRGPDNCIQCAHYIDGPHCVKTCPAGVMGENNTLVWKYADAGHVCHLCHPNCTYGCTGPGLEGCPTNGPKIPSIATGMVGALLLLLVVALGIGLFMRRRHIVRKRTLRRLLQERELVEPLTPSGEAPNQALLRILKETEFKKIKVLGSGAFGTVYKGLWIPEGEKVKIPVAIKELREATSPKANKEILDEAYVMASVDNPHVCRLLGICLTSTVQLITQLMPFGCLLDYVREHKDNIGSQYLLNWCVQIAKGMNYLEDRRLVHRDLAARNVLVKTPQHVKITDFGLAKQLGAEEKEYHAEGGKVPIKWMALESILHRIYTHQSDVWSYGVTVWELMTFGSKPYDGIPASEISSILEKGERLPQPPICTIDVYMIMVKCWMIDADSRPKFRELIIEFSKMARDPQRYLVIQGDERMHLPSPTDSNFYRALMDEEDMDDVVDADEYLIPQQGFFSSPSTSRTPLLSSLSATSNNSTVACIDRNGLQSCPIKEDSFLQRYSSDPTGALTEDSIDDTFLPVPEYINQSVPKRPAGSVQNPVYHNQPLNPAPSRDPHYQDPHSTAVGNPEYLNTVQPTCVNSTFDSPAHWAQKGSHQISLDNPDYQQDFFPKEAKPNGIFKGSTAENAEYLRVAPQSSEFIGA
Sequence of Tyrosine-protein kinase Blk (Homo sapiens) (P51451 2-505 limits assumed): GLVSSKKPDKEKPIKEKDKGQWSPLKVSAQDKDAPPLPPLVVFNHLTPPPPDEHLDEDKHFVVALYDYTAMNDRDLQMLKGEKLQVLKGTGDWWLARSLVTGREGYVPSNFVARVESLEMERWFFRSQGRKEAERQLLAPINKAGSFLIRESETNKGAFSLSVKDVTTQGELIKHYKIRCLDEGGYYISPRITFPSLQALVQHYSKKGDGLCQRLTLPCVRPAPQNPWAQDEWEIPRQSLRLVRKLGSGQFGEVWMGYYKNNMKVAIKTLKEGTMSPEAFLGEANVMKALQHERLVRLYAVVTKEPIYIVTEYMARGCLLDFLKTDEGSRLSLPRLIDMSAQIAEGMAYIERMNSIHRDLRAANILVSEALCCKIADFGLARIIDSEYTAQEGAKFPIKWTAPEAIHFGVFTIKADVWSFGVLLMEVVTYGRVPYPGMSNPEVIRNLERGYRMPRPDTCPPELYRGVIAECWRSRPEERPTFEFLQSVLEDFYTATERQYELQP
Sequence of Protein-tyrosine kinase 6 (Homo sapiens) (Q13882 whole entry, looked up): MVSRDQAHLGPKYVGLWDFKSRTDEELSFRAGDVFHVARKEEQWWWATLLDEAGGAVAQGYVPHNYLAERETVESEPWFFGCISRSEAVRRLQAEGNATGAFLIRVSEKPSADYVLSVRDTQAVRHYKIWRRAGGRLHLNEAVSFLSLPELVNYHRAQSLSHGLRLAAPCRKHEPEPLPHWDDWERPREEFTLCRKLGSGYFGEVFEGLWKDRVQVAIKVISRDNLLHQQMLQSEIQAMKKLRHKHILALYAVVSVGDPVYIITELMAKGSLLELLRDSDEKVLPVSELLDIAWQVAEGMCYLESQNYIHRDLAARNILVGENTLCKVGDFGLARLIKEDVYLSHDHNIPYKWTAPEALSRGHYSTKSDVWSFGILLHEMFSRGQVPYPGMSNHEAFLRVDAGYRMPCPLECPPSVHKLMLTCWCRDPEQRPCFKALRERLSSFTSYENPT
Sequence of Epidermal growth factor receptor (Homo sapiens) (P00533 whole entry): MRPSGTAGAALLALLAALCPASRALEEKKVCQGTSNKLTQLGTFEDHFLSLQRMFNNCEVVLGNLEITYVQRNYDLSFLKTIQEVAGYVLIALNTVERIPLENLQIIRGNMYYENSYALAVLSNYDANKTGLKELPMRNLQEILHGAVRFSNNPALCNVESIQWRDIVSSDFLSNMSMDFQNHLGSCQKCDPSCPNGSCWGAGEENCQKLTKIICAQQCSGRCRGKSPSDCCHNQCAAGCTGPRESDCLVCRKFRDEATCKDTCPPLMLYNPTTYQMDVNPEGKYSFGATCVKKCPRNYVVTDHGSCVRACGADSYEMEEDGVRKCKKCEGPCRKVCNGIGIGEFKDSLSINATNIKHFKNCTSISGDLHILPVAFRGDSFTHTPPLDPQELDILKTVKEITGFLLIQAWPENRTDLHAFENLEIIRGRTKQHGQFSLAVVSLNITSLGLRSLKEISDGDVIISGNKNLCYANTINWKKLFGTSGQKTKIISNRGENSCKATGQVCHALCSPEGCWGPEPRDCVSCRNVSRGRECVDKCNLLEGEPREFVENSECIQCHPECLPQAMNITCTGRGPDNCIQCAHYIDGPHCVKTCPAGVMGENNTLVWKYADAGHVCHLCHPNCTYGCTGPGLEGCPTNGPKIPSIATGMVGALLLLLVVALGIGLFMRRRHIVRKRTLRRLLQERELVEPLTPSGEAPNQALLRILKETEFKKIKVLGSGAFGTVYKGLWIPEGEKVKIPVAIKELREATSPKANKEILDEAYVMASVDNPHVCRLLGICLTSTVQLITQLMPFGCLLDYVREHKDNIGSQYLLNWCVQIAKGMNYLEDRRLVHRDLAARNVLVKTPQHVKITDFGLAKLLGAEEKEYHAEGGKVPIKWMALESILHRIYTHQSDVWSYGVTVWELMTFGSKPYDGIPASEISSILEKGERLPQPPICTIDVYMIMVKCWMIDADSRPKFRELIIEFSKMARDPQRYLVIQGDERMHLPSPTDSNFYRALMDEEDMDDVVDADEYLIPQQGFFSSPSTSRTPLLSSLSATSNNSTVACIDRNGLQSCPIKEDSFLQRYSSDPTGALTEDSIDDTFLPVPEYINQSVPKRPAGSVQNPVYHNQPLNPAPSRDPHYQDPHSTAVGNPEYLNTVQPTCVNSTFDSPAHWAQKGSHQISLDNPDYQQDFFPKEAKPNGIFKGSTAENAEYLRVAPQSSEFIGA
Sequence of Tyrosine-protein kinase BTK (Homo sapiens) (Q06187 whole entry): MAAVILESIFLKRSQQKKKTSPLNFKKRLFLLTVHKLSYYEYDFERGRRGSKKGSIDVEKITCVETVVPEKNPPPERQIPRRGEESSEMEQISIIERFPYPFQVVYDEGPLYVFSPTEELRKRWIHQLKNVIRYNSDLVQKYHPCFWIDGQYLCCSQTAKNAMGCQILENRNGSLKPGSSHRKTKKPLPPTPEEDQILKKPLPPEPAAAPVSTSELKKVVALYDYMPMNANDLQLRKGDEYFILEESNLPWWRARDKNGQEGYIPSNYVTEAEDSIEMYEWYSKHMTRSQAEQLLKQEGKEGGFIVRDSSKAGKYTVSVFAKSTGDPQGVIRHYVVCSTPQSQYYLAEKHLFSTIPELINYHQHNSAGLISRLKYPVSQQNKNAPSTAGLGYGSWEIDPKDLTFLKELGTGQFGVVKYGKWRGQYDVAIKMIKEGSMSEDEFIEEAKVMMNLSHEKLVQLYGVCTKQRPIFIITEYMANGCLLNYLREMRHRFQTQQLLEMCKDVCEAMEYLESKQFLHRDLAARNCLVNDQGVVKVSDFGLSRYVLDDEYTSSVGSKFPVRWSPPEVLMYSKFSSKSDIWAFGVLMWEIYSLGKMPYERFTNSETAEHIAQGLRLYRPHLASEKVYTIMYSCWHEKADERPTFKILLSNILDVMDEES
Sequence of Tyrosine-protein kinase receptor UFO (Homo sapiens) (P30530 whole entry): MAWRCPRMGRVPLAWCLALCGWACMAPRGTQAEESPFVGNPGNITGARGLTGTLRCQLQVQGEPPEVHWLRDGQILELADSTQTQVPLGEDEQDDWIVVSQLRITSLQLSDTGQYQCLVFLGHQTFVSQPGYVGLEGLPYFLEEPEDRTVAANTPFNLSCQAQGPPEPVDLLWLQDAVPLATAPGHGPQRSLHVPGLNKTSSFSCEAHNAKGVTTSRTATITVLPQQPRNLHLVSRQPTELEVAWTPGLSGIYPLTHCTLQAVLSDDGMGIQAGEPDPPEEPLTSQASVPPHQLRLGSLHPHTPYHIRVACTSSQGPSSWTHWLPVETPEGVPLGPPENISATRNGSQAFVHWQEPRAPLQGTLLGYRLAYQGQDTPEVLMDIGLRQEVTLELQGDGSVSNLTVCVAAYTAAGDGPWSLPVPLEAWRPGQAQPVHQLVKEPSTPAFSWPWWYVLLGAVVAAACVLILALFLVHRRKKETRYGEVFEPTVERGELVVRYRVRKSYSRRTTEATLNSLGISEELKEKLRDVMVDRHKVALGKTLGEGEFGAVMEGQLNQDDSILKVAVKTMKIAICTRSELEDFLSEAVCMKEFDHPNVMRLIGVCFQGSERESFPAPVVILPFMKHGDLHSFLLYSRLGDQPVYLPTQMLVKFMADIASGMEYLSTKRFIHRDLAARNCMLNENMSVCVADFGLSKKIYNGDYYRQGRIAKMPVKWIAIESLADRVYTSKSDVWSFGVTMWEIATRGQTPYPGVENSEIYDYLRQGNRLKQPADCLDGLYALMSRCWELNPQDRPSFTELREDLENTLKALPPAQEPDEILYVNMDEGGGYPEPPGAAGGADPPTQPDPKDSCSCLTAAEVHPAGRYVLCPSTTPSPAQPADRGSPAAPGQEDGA

With `COc1ccc(-c2cc3c(N)ncnc3o2)cc1`, the inhibition (commonly the drop in the measured response relative to a control, in per cent) in experiment [1] was 2.96%; in [2], 0.55%; in [3], 4.67%; in experiment [4], -2.47%; in experiment [5] it was 2.73%; in experiment [6], 0.01%. In addition, the inhibition in experiment [7] was 2.82%; in experiment [8], -0.13%; in [9], -0.38%; in experiment [10], -1.51%; in [11] it was -0.98%; in experiment [12], -0.42%. Moreover, the inhibition in experiment [13] was 0.02%; in experiment [14] it was 0.82%; in experiment [15], 2%; in experiment [16] it was 0.82%; in experiment [17] it was -0.02%; in experiment [18], -0.61%. For the same compound, the inhibition in [19] is -1.15%; in experiment [20] it was -2.23%.

`c1ccc(COc2ccc(Nc3ncnc4ccc(-c5ccco5)cc34)cc2)cc1`: the inhibition was 2.06% in [1]; 1.56% in experiment [2]; 3.68% in experiment [3]; -1% in [4]; 2.02% in [5]; 1.6% in experiment [6]. Also, the inhibition is 2.35% in [7]; 0.63% in experiment [8]; 1.73% in [9]; 0.39% in experiment [10]; 1.89% in experiment [11]; 0.26% in experiment [12]. Further, the inhibition in [13] came to 1.14%; in experiment [14] it was 64.3%; in [15] it was 86.1%; in [16], 9.89%; in experiment [17], 39.4%; in experiment [18] it was 22.1%. Besides, the inhibition in experiment [19] came out at 36.1%; in [20], 1.47%.

As to `Fc1ccc(-c2nn3ccccc3c2-c2ccncc2)cc1`, the inhibition is 0.78% in experiment [1]; 0.92% in experiment [2]; 2.66% in [3]; -1.75% in [4]; 1.42% in experiment [5]; -1.18% in experiment [6]. In addition, the inhibition is 7.58% in experiment [7]; -2.02% in experiment [8]; -1.29% in [9]; -0.04% in experiment [10]; 2.22% in experiment [11]; 1.72% in experiment [12]. Moreover, the inhibition in experiment [13] amounted to 5.54%.

As to `Cc1cccc(Nc2ncc(-c3ccccc3)o2)c1`, the inhibition is -3.9% in [1]; 3.13% in experiment [2]; 6.39% in experiment [3]; 4.13% in experiment [4]; 6.25% in [5]; 2.06% in [6]. For the same compound, the inhibition came out at 0.15% in experiment [7]; 0.69% in experiment [8]; 1.31% in experiment [9]; 1.12% in [10]; 0.89% in [11]; 0.22% in [12]. Also, the inhibition in experiment [13] was 0.44%; in experiment [14] it was 2.11%; in [15] it was 2.82%; in [16], 0.79%; in [17], 2.98%; in experiment [18], -0.45%. In addition, the inhibition amounted to 1.8% in experiment [19] and 0.73% in [20].

For the compound `Nc1nc(-c2ccc(F)cc2)c(-c2ccc3ncccc3n2)s1`, the inhibition in experiment [1] was -3.07%; in experiment [2] it was 4.2%; in experiment [3] it was 12.1%; in [4], -2.65%; in experiment [5], 6.23%; in experiment [6] it was 7.59%. For the same compound, the inhibition stood at 20.6% in experiment [7]; 0.27% in experiment [8]; 0.99% in [9]; 5.94% in [10]; 5.38% in [11]; 0.01% in experiment [12]. Also, the inhibition is -5.99% in experiment [13]; 2.98% in experiment [14]; 21.7% in experiment [15]; 13.1% in [16]; 60.5% in experiment [17]; 6.11% in experiment [18]. For the same compound, the inhibition in experiment [19] was found to be 22.4%; in experiment [20] it was 1.84%.

For `Cc1cccc2c1NC(=O)/C2=N\Nc1ccc(S(N)(=O)=O)cc1`, the inhibition in experiment [1] is -0.34%; in [2], 1.72%; in experiment [3], 5.96%; in [4] it was -0.08%; in experiment [5], 2.79%; in experiment [6] it was 0.03%. Also, the inhibition amounted to 1.67% in experiment [7]; 1.48% in [8]; 1.48% in [9]; 3.78% in experiment [10]; 4.79% in experiment [11]; 1.44% in [12]. In addition, the inhibition in experiment [13] is 1.81%; in experiment [14], 5.97%; in experiment [15], 9.39%; in [16], 3.74%; in [17], 5.52%; in experiment [18], 1.86%. Moreover, the inhibition in [19] is 0.73%; in experiment [20], -0.7%.

Turning to `CS(=O)(=O)CCNCc1ccc(-c2ccc3ncnc(Nc4ccc(OCc5ccccc5)c(C(F)(F)F)c4)c3c2)o1`, the inhibition in experiment [1] is -6.09%; in experiment [2], 3.53%; in [3] it was 4.36%; in [4], 2.52%; in experiment [5] it was 1.86%; in [6], 3.06%. Also, the inhibition in [7] is 3.52%; in experiment [8], 1.47%; in [9], 1.16%; in [10], 0.54%; in experiment [11], 3.7%; in experiment [12] it was 1.76%. In addition, the inhibition in [13] was 1.84%; in experiment [14], 12.5%; in experiment [15], 71.2%; in experiment [16], 9.52%; in experiment [17], 50.1%; in experiment [18] it was 17.8%. For the same compound, the inhibition in [19] turned out to be 41.7%; in experiment [20], 2.35%.

As to `CC(=O)NCc1cccc(C#Cc2cncnc2Nc2ccc(OCc3cccc(F)c3)c(Cl)c2)c1`, the inhibition was 0.14% in experiment [1]; -0.03% in experiment [2]; 0.29% in experiment [3]; 2.32% in experiment [4]; 0.07% in [5]; 0.12% in experiment [6]. Besides, the inhibition is 3.96% in experiment [7]; -1.42% in experiment [8]; -0.78% in experiment [9]; -0.86% in experiment [10]; -2.55% in experiment [11]; 1.32% in experiment [12]. The inhibition in experiment [13] was 1.46%; in experiment [14], 61.2%; in experiment [15] it was 75.8%; in experiment [16], 10.4%; in [17] it was 54.2%; in [18] it was 24%. For the same compound, the inhibition is 42.1% in experiment [19] and -1.44% in experiment [20].

`FC(F)(F)c1cccc(-c2nn3ncccc3c2-c2ccnc(Nc3ccc4c(c3)OCCO4)n2)c1`: the inhibition in experiment [1] is -1.04%; in experiment [2], 4.81%; in experiment [3], 45.5%; in experiment [4], 7.84%; in [5], 29.9%; in experiment [6], 4.61%. Moreover, the inhibition in [7] is 28.5%; in [8], -0.12%; in [9], 2.88%; in experiment [10] it was 5.73%; in experiment [11], 4.25%; in [12], 1.27%. The inhibition in [13] was found to be 16.5%; in experiment [14], 5.52%; in experiment [15] it was 45.3%; in experiment [16], 5.51%; in [17], 55.7%; in experiment [18] it was 8.83%. The inhibition in experiment [19] came out at 33.4%; in experiment [20] it was 2.2%.

The record behind these values is ChEMBL document CHEMBL1961873, “Compounds: GSK PKIS; Assays: Nanosyn kinase panel” (2012).
